Inconclusive results are not listed. Values without a mark were called inactive. Activity calls are given as the source filed them. Calls come from the whole dose curve; as a rule, active = well fitted inhibition curve with a large enough effect; inconclusive = small, poorly fitted or top-dose-only effect; inactive = flat fitted curve, though single readings scatter.
tested on: MCC-13; test: qHTS assay to identify novel small-molecules to repurpose for Merkel cell carcinoma treatment (AID 1296009); conditions: MCC and control cell lines, CellTiter-Glo viability, 72 h; series mostly up to 46 µM; activity change, negative = cytotoxicity: at the top concentration; note: nearly all actives have a fitted effect of over 60% in size
Summary of the method: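 Dose-response viability screen; 72 hr exposure at 37 degree celsius; CellTiter-Glo added, 10 min room temperature, luminescence read; RLUs scaled between no-cell and DMSO wells.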
% is set by controls: 0 for no effect and ±100 for the full control effect; potency is the fitted concentration of half-maximal effect.

Row | Structure (SMILES) | activity change, negative = cytotoxicity [%] | Potency
1 | CCc1oc2ccccc2c1C(=O)c1cc(Br)c(O)c(Br)c1 | -12.7 | –
2 | C=C[C@H]1CN2CC[C@H]1C[C@H]2[C@H](O)c1ccnc2ccc(OC)cc12 | 1.47 | –
3 | CC[C@H](c1ccc(O)cc1)[C@@H](CC)c1ccc(O)cc1 | -15.7 | –
4 | CCCCC(CC)CN1CN(CC(CC)CCCC)CC(C)(N)C1 (centres undefined) | -10.8 | –
5 | CO[C@H]1C=CO[C@@]2(C)Oc3c(C)c(O)c4c(O)c(c(/C=N/N5CCN(C)CC5)c(O)c4c3C2=O)NC(=O)/C(C)=C\C=C[C@H](C)[C@H](O)[C@@H](C)[C@@H](O)[C@@H](C)[C@H](OC(C)=O)[C@@H]1C | -4.65 | –
6 | Cc1cc(CC(=O)O)c(C)n1-c1ccc(Cl)cc1 | 0.529 | –
7 | O=C1[C@H](CC[C@H](O)c2ccc(F)cc2)[C@@H](c2ccc(O)cc2)N1c1ccc(F)cc1 | 4.88 | –
8 | C#C[C@]1(O)CC[C@H]2[C@@H]3[C@H](C)CC4=C(CCC(=O)C4)[C@H]3CC[C@@]21C | 12.2 | –
9 | CC(C)n1c(/C=C/[C@@H](O)C[C@@H](O)CC(=O)O)c(-c2ccc(F)cc2)c2ccccc21 | – | 9.44 µM (active)
10 | CC(=O)OCC1=C(C(=O)O)N2C(=O)[C@@H](NC(=O)CSc3ccncc3)[C@H]2SC1 | -2.92 | –
11 | NCCNC(=O)c1ccc(Cl)cn1 | 5.69 | –
12 | C[C@]12CCC(=O)C=C1C=C[C@@H]1[C@@H]2CC[C@@]2(C)[C@H]1CC[C@@]21CCC(=O)O1 | -8.54 | –
13 | COc1ccc(CCN(C)CCCN2CCc3cc(OC)c(OC)cc3CC2=O)cc1OC | 10.2 | –
14 | CC(=O)O[C@]1(C(C)=O)CC[C@H]2[C@@H]3C=C(Cl)C4=CC(=O)CC[C@]4(C)[C@H]3CC[C@@]21C | -2.61 | –

Source: PubChem BioAssay (NCATS)
